# Measurements from PubChem BioAssay.
# “And” between values parts separate entries of the source, which are not always exact repeats. Equal values may be shown once. Some structures have more than one record in an assay (separate samples or runs), and their calls can disagree. The source made the active and inactive calls.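 How the source made its calls, unless noted: active means thallium flux through the channel raised or lowered by more than 3 SD from vehicle-only wells, actives on both sides; inactive means the rest.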
# Experiments:
# F380Y = test: BK channel mutant inhibitors and activators – cell-based, U2OS BacMam, thallium flux, beta subunits, selectivity assay, profiling panel (AID 1259406); settings: U2OS BacMam BK variants, at 30 µM;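 further: initial slope of Thallos dye fluorescence rise after thallium is added; log ratio against the mean of 0.3% DMSO vehicle wells on the same plate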
# F380Y/beta1 = test: as above; settings: U2OS BacMam BK variants, at 30 µM
# F380Y/beta2Delta = test: as above; settings: U2OS BacMam BK variants, at 30 µM
# F380Y/beta4 = test: as above; settings: U2OS BacMam BK variants, at 30 µM
# [1] = molecular target: Calcium-activated potassium channel subunit alpha-1 (Homo sapiens) + Leucine-rich repeat-containing protein 26 (Homo sapiens) (UniProt Q12791+Q2I0M4); test: as above; settings: U2OS BacMam BK variants, F380Y/Slo1WT/gamma1, at 30 µM
# R275C = test: as above; settings: U2OS BacMam BK variants, at 30 µM
# R275C/beta1 = test: as above; settings: U2OS BacMam BK variants, at 30 µM
# R275C/beta2Delta = test: as above; settings: U2OS BacMam BK variants, at 30 µM
# R275C/beta4 = test: as above; settings: U2OS BacMam BK variants, at 30 µM
# R275C/Slo1WT/beta2 = test: as above; settings: U2OS BacMam BK variants, at 30 µM
# [2] = P. berghei load reduction in hepatocytes – cell-based, HepG2, luciferase luminescence, HepG2 viability, primary screen (AID 624349; in the data active means parasite load remaining mostly below about 12%, no sharp cut-off; inactive means mostly above about 10%;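 further: 100% = mean of DMSO negative control wells on the same plate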); settings: P. berghei liver stage in HepG2, luciferase luminescence, concentration not given here; parasite load remaining: stronger effect = lower value; viability: measured here: HepG2 viability without parasites
# [3] = signal quenchers or enhancers, Cy5 substrate/SSB – biochemical, NIH Clinical Collection, E. coli SSB, artefact control for HCV NS3 helicase inhibitor project (AID 743268; call rule not given here); settings: Cy5-oligo bound E. coli SSB, fluorescence interference
# [4] = system: Hepatitis C virus NS3 helicase; test: blockers of NS3h binding to DNA – biochemical, fluorescence polarization, NIH Clinical Collection, primary screen (AID 743270; call rule not given here); settings: NS3 helicase binding to Cy5-dT15 DNA, stronger effect = higher value, concentration not given here
# [5] = compounds distorting NS3 helicase fluorescence signal – biochemical, NIH Clinical Collection, artefact control for HCV NS3 helicase inhibitor project (AID 743272; call rule not given here;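 further: HCV NS3 helicase with a Cy5 labelled single stranded DNA probe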); settings: fluorescence interference counterscreen, HCV NS3 helicase assay; stronger effect = lower value
# [6] = modulation of C. elegans fzo-1 (AID 1259413; call rule not given here;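 further: fzo-1 mutant C. elegans worms in liquid wells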); settings: C. elegans fzo-1 modulator screen, mean read-out; stronger effect = higher value
# [7] = viability loss with induced miR-34 in A549 – imaging, A549 dox-inducible miR-34, nuclei and caspase counts, primary screen (AID 1347080;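 active means compounds whose cell count with miR-34 switched on is under 0.7 times the count with it off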); settings: A549 miR-34 inducible, Hoechst nuclei count, 48 h
# [8] = molecular target: Single-stranded DNA-binding protein (Escherichia coli (strain K12)) (UniProt P0AGE0); test: SSB-ssDNA binding inhibitors – biochemical, fluorescence polarization, NIH Clinical Collection, counter-screen for HCV NS3 helicase inhibitor project (AID 743271; in the data active means inhibition above about 28%); settings: E. coli SSB-DNA binding, stronger effect = higher value, concentration not given here
# [9] = EMT-state selective cytotoxicity in co-culture – imaging, PC-3E GFP, TEM4-18 mCherry, primary screen (AID 1345086;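 active means compounds killing one labelled cell type while sparing the other, by normalised counts and ratio limits, not self-fluorescent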;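 on all read-outs here: cells exposed to compound for 72 h before imaging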;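 on red/green cell ratio (normalised): normalised mesenchymal count divided by normalised epithelial count so high means epithelial killing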); settings: PC-3E GFP / TEM4-18 mCherry co-culture, imaging cell counts, at 1 µM; for red/green cell ratio (normalised): actives lie on both sides, counts scaled to control wells, 1 = unselective
# [10] = MELAS cybrid and Rieske KO viability enhancers – cell-based, MELAS cybrids, Rieske KO mouse fibroblasts, CellTiter-Glo, primary screen (AID 1508586;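 active means mean z-score across replicates of 1.96 or higher in either the MELAS or the Rieske mutant cell line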;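 further: z relative to plate mean and SD of compound and empty wells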); settings: low glucose
# [11] = stronger effect = lower value, cell number ratio, induced over uninduced
# [12] = measured here: relative caspase fold change +Dox/-Dox
# [13] = measured here: total cells with miR-34 induction, stronger effect = lower value
# [14] = measured here: total cells without miR-34 induction
# [15] = measured here: epithelial PC-3E GFP cell survival
# [16] = measured here: mesenchymal TEM4-18 mCherry cell survival
# [17] = MELAS cybrid survival, CellTiter-Glo 48 h, stronger effect = higher value
# [18] = Rieske KO mouse fibroblast survival, CellTiter-Glo 72 h
# Sequence of Calcium-activated potassium channel subunit alpha-1 (Homo sapiens) + Leucine-rich repeat-containing protein 26 (Homo sapiens) (Q2I0M4 whole entry, looked up, one chain of several): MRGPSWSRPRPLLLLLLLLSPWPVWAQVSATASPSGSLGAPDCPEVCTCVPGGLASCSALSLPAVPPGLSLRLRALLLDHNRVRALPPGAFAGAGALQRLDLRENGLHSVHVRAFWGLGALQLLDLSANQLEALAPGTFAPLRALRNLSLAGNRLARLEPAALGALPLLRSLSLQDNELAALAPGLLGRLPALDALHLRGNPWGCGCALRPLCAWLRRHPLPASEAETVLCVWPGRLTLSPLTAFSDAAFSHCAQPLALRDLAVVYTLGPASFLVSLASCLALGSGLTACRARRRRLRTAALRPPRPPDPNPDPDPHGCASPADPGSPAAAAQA
compound,measurement,setting,value
Cc1ccc(S(C)(=O)=NC(=O)c2ccc(-c3cc(C(F)(F)F)nn3C)s2)cc1 (stereo not drawn),log fold change Tl+ flux,F380Y,-0.000678 (inactive)
same,log fold change Tl+ flux,F380Y/beta1,0.0247 (inactive)
same,log fold change Tl+ flux,F380Y/beta2Delta,-0.011 (inactive)
same,log fold change Tl+ flux,F380Y/beta4,0.0284 (inactive)
same,log fold change Tl+ flux,[1],0.0389 (inactive)
same,log fold change Tl+ flux,R275C,-0.0362 (inactive)
same,log fold change Tl+ flux,R275C/beta1,0.013 (inactive)
same,log fold change Tl+ flux,R275C/beta2Delta,0.015 (inactive)
same,log fold change Tl+ flux,R275C/beta4,0.00574 (inactive)
same,log fold change Tl+ flux,R275C/Slo1WT/beta2,0.0204 (inactive)
Cc1cccc(CCN2CCC(C(=O)c3ccc(NS(C)(=O)=O)cc3)CC2)n1,parasite load remaining,[2],49.2% (inactive)
same,viability,[2],75.4%
same,fluorescence ratio,[3],0.97 (inactive)
same,inhibition,[4],-6.33% (inactive)
same,fluorescence ratio,[5],0.95 (inactive)
same,mean signal,[6],229 (inactive)
same,fold change,[7]; [11],0.911 (inactive) and 0.937 (inactive) and 0.845 (inactive)
same,fold change,[7]; [12],1.08 and 1.19 and 0.815
same,cell count,[7]; [13],9110 and 5280 and 8030
same,cell count,[7]; [14],10000 and 5630 and 9500
same,log fold change Tl+ flux,F380Y,0.00945 (inactive)
same,log fold change Tl+ flux,F380Y/beta1,0.0315 (inactive)
same,log fold change Tl+ flux,F380Y/beta2Delta,0.0105 (inactive)
same,log fold change Tl+ flux,F380Y/beta4,-0.0658 (inactive)
same,log fold change Tl+ flux,[1],0.0152 (inactive)
same,log fold change Tl+ flux,R275C,-0.00568 (inactive)
same,log fold change Tl+ flux,R275C/beta1,0.0227 (inactive)
same,log fold change Tl+ flux,R275C/beta2Delta,-0.0466 (inactive)
same,log fold change Tl+ flux,R275C/beta4,0.0164 (inactive)
same,log fold change Tl+ flux,R275C/Slo1WT/beta2,-0.028 (inactive)
FC(F)(F)c1cc(C=Cc2noc(-c3ccc(CN4CCCC4)cc3)n2)cc(C(F)(F)F)c1,log fold change Tl+ flux,F380Y,-0.0963 (inactive)
same,log fold change Tl+ flux,F380Y/beta1,0.0303 (inactive)
same,log fold change Tl+ flux,F380Y/beta2Delta,-0.0239 (inactive)
same,log fold change Tl+ flux,F380Y/beta4,-0.0108 (inactive)
same,log fold change Tl+ flux,[1],0.0236 (inactive)
same,log fold change Tl+ flux,R275C,-0.0044 (inactive)
same,log fold change Tl+ flux,R275C/beta1,0.00631 (inactive)
same,log fold change Tl+ flux,R275C/beta2Delta,-0.0502 (inactive)
same,log fold change Tl+ flux,R275C/beta4,-0.00136 (inactive)
same,log fold change Tl+ flux,R275C/Slo1WT/beta2,-0.00667 (inactive)
CN1CC(=O)N2[C@H](c3ccc4c(c3)OCO4)c3[nH]c4ccccc4c3C[C@@H]2C1=O,parasite load remaining,[2],101% (inactive)
same,viability,[2],81.8%
same,fluorescence ratio,[3],1 (inactive)
same,inhibition,[4],-0.4% (inactive)
same,inhibition,[8],-0.1% (inactive)
same,fluorescence ratio,[5],1 (inactive)
same,mean signal,[6],261 (inactive)
same,red/green cell ratio (normalised),[9],1 (inactive)
same,normalised cell number,[9]; [15],1.08
same,normalised cell number,[9]; [16],1.07
same,log fold change Tl+ flux,F380Y,0.0711 (inactive)
same,log fold change Tl+ flux,F380Y/beta1,0.0938 (inactive)
same,log fold change Tl+ flux,F380Y/beta2Delta,0.00366 (inactive)
same,log fold change Tl+ flux,F380Y/beta4,0.0361 (inactive)
same,log fold change Tl+ flux,[1],-0.0237 (inactive)
same,log fold change Tl+ flux,R275C,-0.0348 (inactive)
same,log fold change Tl+ flux,R275C/beta1,0.198 (active)
same,log fold change Tl+ flux,R275C/beta2Delta,0.0543 (inactive)
same,log fold change Tl+ flux,R275C/beta4,0.0558 (inactive)
same,log fold change Tl+ flux,R275C/Slo1WT/beta2,0.00498 (inactive)
O=c1[nH]c(=O)n(C2CCCO2)cc1F (stereo not drawn),parasite load remaining,[2],107% (inactive) and 21.2% (inactive)
same,viability,[2],73.5% and 76.5%
same,fluorescence ratio,[3],1.08 (inactive)
same,inhibition,[4],6.73% (inactive)
same,inhibition,[8],5.29% (inactive)
same,fluorescence ratio,[5],1.04 (inactive)
same,mean signal,[6],283 (inactive)
same,fold change,[7]; [11],0.803 (inactive) and 0.835 (inactive) and 0.463 (active)
same,fold change,[7]; [12],1.28 and 1.27 and 3.72
same,cell count,[7]; [13],7370 and 6840 and 4080
same,cell count,[7]; [14],9180 and 8190 and 8820
same,z-score,[10]; [17],-0.322 (inactive) and 0.511 (inactive) and 0.255 (inactive)
same,z-score,[10]; [18],-0.199 and -0.575 and -0.0895
same,log fold change Tl+ flux,F380Y,-0.0407 (inactive)
same,log fold change Tl+ flux,F380Y/beta1,0.033 (inactive)
same,log fold change Tl+ flux,F380Y/beta2Delta,-0.0133 (inactive)
same,log fold change Tl+ flux,F380Y/beta4,-0.0214 (inactive)
same,log fold change Tl+ flux,[1],0.0446 (inactive)
same,log fold change Tl+ flux,R275C,-0.0615 (inactive)
same,log fold change Tl+ flux,R275C/beta1,-0.0291 (inactive)
same,log fold change Tl+ flux,R275C/beta2Delta,-0.0162 (inactive)
same,log fold change Tl+ flux,R275C/beta4,-0.0234 (inactive)
same,log fold change Tl+ flux,R275C/Slo1WT/beta2,0.00334 (inactive)
COc1c(N2C[C@@H]3CCCN[C@@H]3C2)c(F)cc2c(=O)c(C(=O)O)cn(C3CC3)c12,parasite load remaining,[2],52.8% (inactive)
same,viability,[2],70.8%
same,mean signal,[6],299 (inactive)
same,red/green cell ratio (normalised),[9],1.11 (inactive)
same,normalised cell number,[9]; [15],0.89
same,normalised cell number,[9]; [16],0.99
same,fold change,[7]; [11],0.953 (inactive)
same,fold change,[7]; [12],0.781
same,cell count,[7]; [13],7060
same,cell count,[7]; [14],7410
same,z-score,[10]; [17],-0.444 (inactive) and -0.324 (inactive)
same,z-score,[10]; [18],0.523 and -0.694
same,log fold change Tl+ flux,F380Y,0.00312 (inactive)
same,log fold change Tl+ flux,F380Y/beta1,-0.0479 (inactive)
same,log fold change Tl+ flux,F380Y/beta2Delta,0.0707 (inactive)
same,log fold change Tl+ flux,F380Y/beta4,0.0364 (inactive)
same,log fold change Tl+ flux,[1],0.0216 (inactive)
same,log fold change Tl+ flux,R275C,-0.02 (inactive)
same,log fold change Tl+ flux,R275C/beta1,-0.0156 (inactive)
same,log fold change Tl+ flux,R275C/beta2Delta,0.0202 (inactive)
same,log fold change Tl+ flux,R275C/beta4,0.0129 (inactive)
same,log fold change Tl+ flux,R275C/Slo1WT/beta2,0.0157 (inactive)
CN1[C@@H]2CCC[C@H]1CC(NC(=O)c1nn(C)c3ccccc13)C2 (stereo partly drawn),mean signal,[6],239 (inactive)
same,fold change,[7]; [11],0.964 (inactive)
same,fold change,[7]; [12],1.59
same,cell count,[7]; [13],10200
same,cell count,[7]; [14],10600
same,z-score,[10]; [17],0.342 (inactive) and -0.62 (inactive)
same,z-score,[10]; [18],0.00777 and -1.31
same,log fold change Tl+ flux,F380Y,0.0826 (inactive)
same,log fold change Tl+ flux,F380Y/beta1,0.016 (inactive)
same,log fold change Tl+ flux,F380Y/beta2Delta,0.036 (inactive)
same,log fold change Tl+ flux,F380Y/beta4,0.0312 (inactive)
same,log fold change Tl+ flux,[1],0.00528 (inactive)
same,log fold change Tl+ flux,R275C,-0.0264 (inactive)
same,log fold change Tl+ flux,R275C/beta1,0.0105 (inactive)
same,log fold change Tl+ flux,R275C/beta2Delta,0.0242 (inactive)
same,log fold change Tl+ flux,R275C/beta4,0.0148 (inactive)
same,log fold change Tl+ flux,R275C/Slo1WT/beta2,0.0272 (inactive)
CN(C)CCOc1ccc(/C(=C(/CCCl)c2ccccc2)c2ccccc2)cc1,parasite load remaining,[2],2.65% (inactive) and 4% (inactive)
same,viability,[2],97.2% and 73.5%
same,fluorescence ratio,[3],0.79 (active)
same,inhibition,[4],-1.97% (inactive)
same,inhibition,[8],20.1% (inactive)
same,fluorescence ratio,[5],0.82 (inactive)
same,mean signal,[6],204 (inactive)
same,red/green cell ratio (normalised),[9],0.97 (inactive)
same,normalised cell number,[9]; [15],1.07
same,normalised cell number,[9]; [16],1.04
same,fold change,[7]; [11],0.93 (inactive) and 0.787 (inactive)
same,fold change,[7]; [12],0.696 and 1.39
same,cell count,[7]; [13],6550 and 5410
same,cell count,[7]; [14],7040 and 6880
same,z-score,[10]; [17],-2.09 (inactive) and -0.316 (inactive)
same,z-score,[10]; [18],-0.803 and -1.13
same,log fold change Tl+ flux,F380Y,0.00227 (inactive)
same,log fold change Tl+ flux,F380Y/beta1,-0.0377 (inactive)
same,log fold change Tl+ flux,F380Y/beta2Delta,0.0156 (inactive)
same,log fold change Tl+ flux,F380Y/beta4,0.0185 (inactive)
same,log fold change Tl+ flux,[1],-0.0413 (inactive)
same,log fold change Tl+ flux,R275C,-0.0555 (inactive)
same,log fold change Tl+ flux,R275C/beta1,0.25 (active)
same,log fold change Tl+ flux,R275C/beta2Delta,-0.123 (active)
same,log fold change Tl+ flux,R275C/beta4,-0.0377 (inactive)
same,log fold change Tl+ flux,R275C/Slo1WT/beta2,-0.045 (inactive)
